Bioassay records from PubChem.
This is one part of a sample in which hits are shown more often than they occur.
KDM5B inhibitor: inhibitors of human KDM5B histone demethylase | Q9UGL1 | KDM5B demethylase, FDH-coupled NADH fluorescence (FDH is formaldehyde dehydrogenase) | Potency, µM (highest dose often 57.7 µM), most hits filed as inhibitors | 2.6% of 220,000 active | AID 1347165; active = well fitted inhibition curve with a large enough effect; also: 0% is about no effect; nearly all actives have a fitted effect of over 70% in size
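Measured: NADH fluorescence change, 30 min, RT. System: KDM5BΔAP 200 nM final, H3K4me3 peptide, α-KG, Fe(II), ascorbate, NAD⁺ plus FDH, pH 7.5 HEPES. Compounds: titrated, 10 min pre-incubation with enzyme.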
* = called active by the depositor; i = inactive; ! = not active in a repeat. Potency is read from the fitted curve at half-maximal effect.

SMILES | KDM5B inhibitor
O=C(O)CCc1cc2n(n1)CCCN(C(=O)c1cc3c([nH]c1=O)CCC3)C2 | 28µM*
Cc1noc2c(NCCN(C)C)cc(-c3ccc(F)cc3)nc12 | i
OC1CN(Cc2ccc(-c3cnc4c(OCc5ccccc5)nccn34)cc2)C1 | 32µM*
COc1ccc2[nH]c(C(=O)NCC(=O)N3CCCCCNC(=O)CC3c3ccccc3)cc2c1 (configuration not stated) | 28µM*
O=C(CSc1nnc(-c2cccs2)n1C1CC1)N1CCN(c2ccc(F)cc2)CC1 | i
Cc1ccc2c(=O)cc(C(=O)NCC(c3cccs3)N3CCCCCC3)oc2c1 (configuration not stated) | i
CCN1CCN(CCC(=O)Nc2sc(-c3ccccc3)cc2C(=O)OC)CC1 | i
CSc1ccc(CNC(=O)c2cc3c(N(C)Cc4ccccc4)nc(C)cn3n2)cc1 | 25µM*
CCOCCn1cnc(-c2ccccc2)c1-c1cccc(C#N)c1 | i
C#CCOc1ccccc1-c1c(-c2ccccc2)ncn1CCCO | i
CCN1C(=O)C2CC3(CCN(Cc4cn[nH]c4-c4ccccc4)CC3)CN2C1=O (configuration not stated) | i
CN(C)C(=O)c1cc2c(s1)CCC(C(=O)N1CCN(c3ccccn3)CC1)C2 (configuration not stated) | 28µM*
CSCC[C@H](NC(=O)[C@H](C)n1nnc2ccccc2c1=O)C(=O)O | i
Cc1ccc(/C=C/c2cc(C(=O)O)c3ccccc3n2)c(C)c1 | i
CC(C)(C)c1coc2cc3o/c(=N/O)c4c(c3cc12)CCC4 | i
CCC(=O)N1Cc2ccccc2CC2(CCCCN2Cc2cccnc2)C1 (configuration not stated) | i
Cc1cc(C)cc(NC(=O)CCCn2cnc3c2c(=O)n(C)c(=O)n3C)c1 | i
COc1cccc(C(=O)N[C@@H]2CN(Cc3cccnc3)C[C@H]2CN(C)C)c1C | i
CCC(CO)NS(=O)(=O)c1ccc(Cl)c(Cl)c1Cl (configuration not stated) | i
COCCN1CCNc2nc(CNCc3cccc(Cl)c3)n(Cc3ccccc3)c2C1=O | i
O=C1CCN(Cc2cccc(OC(F)(F)F)c2)CCCCCCN1 | i
CC(C)(C)C(=O)Nc1nnc(Cc2ccccc2F)s1 | i
COc1ccc(-c2cc(N3CCCC(NC(=O)c4ccc(OC)c(OC)c4)C3)n[nH]2)cc1 (configuration not stated) | i
O=C(NC1CC(c2cc(NCCO)ncn2)C1)c1cc2ccccc2[nH]1 (configuration not stated) | 28µM*
CCOC(=O)c1c(C)[nH]c(C)c1C(=O)Cn1cnc2ccccc2c1=O | i
SMILES | KDM5B inhibitor
O=C(O)COc1ccc(-c2nccc3c2C(=O)N(Cc2c[nH]c4ccccc24)CC(COc2ccc(F)cc2F)O3)cc1 (configuration not stated) | i
CC1(C(=O)NC2CCOCC2)CN(Cc2ccccc2)Cc2ccc(Nc3ccccc3)nc21 (configuration not stated) | 28µM*
Cc1cccn2cc(C(=O)N3CCC4(CCCN(CC5CCC5)C4=O)C3)nc12 (configuration not stated) | i
O=C(Oc1ccc2cc(Br)ccc2c1)C(c1ccccc1)c1ccccc1 | i
CN1CCCCC12Cc1ccccc1CN(C(=O)CCCC(=O)O)C2 (configuration not stated) | i
COCCNC(=O)CCc1ccc2c(c1)CN(C(=O)NC(C)C)CCO2 | i
COc1ccc(Nc2ccc3c(n2)CN(Cc2ccccc2C)C(=O)CO3)cc1 | 35µM*
O=C(N[C@H]1CCN2C(=O)c3cc(-c4ccccc4)ccc3NC(=O)[C@H]12)c1cnccn1 | i
Cc1cccc(NC(=O)c2ccc(N(C)C)cc2)c1C | i
O=C(CCCCc1nc2ccccc2s1)NC1CCCCCC1 | i
COC(=O)c1nc2n(n1)C(c1cccc(Br)c1)C(C(=O)Nc1ccc(C)cc1C)=C(C)N2 (configuration not stated) | i
COC(=O)Cn1c(CN2CCN(c3cc(Cl)ccc3C)CC2)nc2c1c(=O)n(C)c(=O)n2C | i
Cn1cc(CN2CCN(c3cnccn3)CC2)c(-c2ccc(C3CCCCC3)cc2)n1 | 28µM*
Cc1ccc2c(COC(=O)Cc3n[nH]c(=O)c4ccccc34)cc(=O)oc2c1C | i
N#Cc1ccc(OCc2nc(-c3ccc(Br)o3)no2)cc1 | i
CNC(=O)C1(C)CN(Cc2ccccc2)Cc2ccc(Nc3ccccc3)nc21 (configuration not stated) | 35µM*
N#Cc1cccc(-c2ccnc(N[C@H]3CO[C@H]4[C@@H]3OC[C@H]4OC(=O)Nc3ccccc3)n2)c1 | i
COc1ccccc1C(=O)N/C(=C\c1ccccc1)C(=O)O | i
CC1(CCCCN2CCOCC2)COc2ccc(C(=O)NCc3ccco3)cc2N1 (configuration not stated) | 35µM*
CC(C)CCN1CCOc2cc(C(=O)Nc3ccccc3)ccc2C1 | i
Cc1cccc(N(C)S(=O)(=O)c2cc(-c3cc(C)no3)ccc2C(C)C)c1 | i
O=C(c1ccccc1)C1CCN(c2ncccc2[N+](=O)[O-])CC1 | i
COc1ccc(NC(=O)N2CCN(Cc3nc(-c4cccc(C(F)(F)F)c4)no3)CC2)cc1 | i
O=C(Nc1ccc(Cl)cc1Cl)c1cnn2ncccc12 | 35µM*
Cc1cc(C)cc(C(=O)NCC(=O)N(C)Cc2c(C)nn(-c3ccccc3)c2C)c1 | i
SMILES | KDM5B inhibitor
Cc1nnc(-c2cc(-c3ccc(N4CCOCC4)cc3)ccn2)n1Cc1ccccc1 | 20µM*
COc1ccc(CC(=O)N(C)C2CCc3nnc(C)n3CC2)cc1Cl (configuration not stated) | 20µM*
CCOc1ccc(-c2[nH]nc3c2C(c2cc(OC)c(OC)cc2OC)C(C#N)=C(N)O3)cc1OC (configuration not stated) | i
COc1ccc(-c2nc3c(C)cccc3cc2CN2CC[C@@H](O)C2)cc1 | 18µM*
C=CCOc1ccc(NC(=O)c2ccc(C(C)(C)C)cc2)cc1 | i
COCc1cccc(C(=O)NCc2ccc(C)cc2)c1 | i
COc1ccc(NS(=O)(=O)c2ccc3oc(SC(C)C(=O)N4CCC(C)CC4)nc3c2)cc1 (configuration not stated) | i
O=C(Nc1ccc(Cl)cc1)c1ccc2c(Cl)c3c(nc2c1)CCCC3 | i
Cc1ccc(NCc2ccccc2CO)c(C)c1 | i
O=C(Nc1ccc(F)cc1)C1CCCN(C(=O)Cc2cccc3ccccc23)C1 (configuration not stated) | i
Cc1ccc(Cn2c(N3CCN(C/C=C/c4ccccc4)CC3)nc3c2c(=O)[nH]c(=O)n3C)cc1 | i
Cc1ccc(-c2nn(Cc3nc(-c4ccccc4)no3)c(=O)c3ccccc23)cc1 | i
COc1cc(OC)c(CNC(=O)c2c(C)noc2-c2cccs2)c(OC)c1 | i
Cc1ccc(CNC(=O)C2CCN(S(=O)(=O)N3CCCCC3)CC2)cc1 | i
COc1cccc2cc(-c3nn4c(C(C)C)nnc4s3)oc12 | i
Cc1cc(C)n(C(=O)c2ccc(C)c(S(=O)(=O)N3CCCCCC3)c2)n1 | i
Cc1ccc(F)c(C(=O)N[C@H](C2CCNCC2)C2CC(O)C2)c1Cl (some centres not stated) | i
CC1(CCCCN2CCOCC2)COc2ccc(C(=O)Nc3ccc4[nH]ccc4c3)cc2N1 (configuration not stated) | i
CC(C)NC(=S)N/N=C/C1CCCCC1 | i
CC(C)(C)C(=O)Nc1ccc2c(c1)CCC2 | i
COc1ccc2cc1Nc1ccc(cc1)C[C@H](NCc1ccc(C)o1)C(=O)N(C)[C@H](C(=O)NCCC(C)C)C2 | i
CCNc1ccc(S(=O)(=O)N(CC)CC)cc1NCC(=O)Nc1ccccc1Cl | i
